Source: PubChem BioAssay
MITF inh – human MITF inhibition, primary screen | O75030 | inhibition, % at 2.6 µM | 0.91% of 650,000 active | AlphaScreen MITF homodimerization, bead proximity signal; in the data active = inhibition above about 50%
TEAD-YAP block – TEAD-YAP interaction inhibition; HEK-TIYL cells, TEAD-Gal4/YAP UAS-luciferase luminescence; inhibition, % at 9.12 µM; 1.4% of 640,000 active; AID 1259422; in the data active = inhibition above about 32%
FBW7 act – activators of human E3 ligase FBW7; Q969H0; AlphaScreen FBW7–phospho-cyclin E peptide binding, activator screen; normalized activity (activation), % at 26.1 µM; 0.13% of 650,000 active; AID 1259310; in the data active = normalized activity above about 1.9%;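 note: purified mutant Fbw7 with reduced substrate affinity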
GPR151 ag – activators of human GPR151; PathHunter beta-arrestin GPR151 cells, luminescence; 1% of 650,000 active; activation, % at 11.2 µM; AID 1508602; in the data active = activation above about 4.9%
Target sequence (Q8TDV0 whole entry, looked up): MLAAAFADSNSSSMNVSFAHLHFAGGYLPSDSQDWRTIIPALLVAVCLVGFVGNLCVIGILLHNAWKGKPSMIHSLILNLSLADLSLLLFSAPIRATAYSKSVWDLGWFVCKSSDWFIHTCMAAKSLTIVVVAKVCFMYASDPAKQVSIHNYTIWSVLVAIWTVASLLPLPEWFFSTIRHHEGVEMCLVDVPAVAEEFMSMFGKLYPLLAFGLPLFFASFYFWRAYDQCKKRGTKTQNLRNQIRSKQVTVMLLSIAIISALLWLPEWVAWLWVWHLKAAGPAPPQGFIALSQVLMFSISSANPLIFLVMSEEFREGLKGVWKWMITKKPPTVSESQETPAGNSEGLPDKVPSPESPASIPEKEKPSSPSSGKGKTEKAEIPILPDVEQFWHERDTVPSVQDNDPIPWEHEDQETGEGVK
Hits are given with their value; 0 = inactive; ! = repeats disagree. Compounds with a hit are over-represented: about 3.5% of the library has one in this group of screens.

SMILES	MITF inh	TEAD-YAP block	FBW7 act	GPR151 ag
CCOc1cc(/C=c2/sc3nc4cc(C)c(C)cc4n3c2=O)ccc1O	0	0	0	0
O=S(=O)(NCC(c1cccs1)S(=O)(=O)c1cccs1)c1ccc(F)cc1 (stereo unspecified)	0	0	0	0
c1ccc(-c2csc3ncnc(NCc4ccccn4)c23)cc1	0	0	0	0
Cc1ccc(-c2csc3ncn(N)c(=O)c23)cc1	0	0	0	0
COc1ccc(C(=O)O/N=C(\N)c2ccccn2)c(OC)c1	0	41	0	0
Cc1cc(/C=C2\SC(=O)N(C)C2=O)c(C)n1-c1ccc(O)cc1	0	78.6	0	0
O=C(NO)c1ccc(Br)s1	0	0	0	0
O=C(O)c1cc2c(ccc3ccccc32)o1	0	0	0	0
CCOC(=O)C(O)(c1ccc(N(CC)C(=O)c2ccccc2)cc1)C(F)(F)F (stereo unspecified)	0	0	2.6	0
N=c1sccn1CC(=O)c1ccc2c(c1)OCCO2	0	35	0	0
Cc1ccc(N(C)S(=O)(=O)c2nnc(NC(=O)c3ccccc3F)s2)cc1	0	0	0	0
CCN(CC)c1ccc(C2C(C(=O)OCc3ccccc3)=C(C)NC3=C2C(=O)CC(C)(C)C3)cc1 (stereo unspecified)	0	0	0	0
COc1cc(/C=C2/C(=O)ON=C2c2ccc(Cl)cc2)ccc1O	61	0	0	0
O=C(CSc1nnc2sc3ccccc3n12)N1N=CCC1c1ccccc1 (stereo unspecified)	0	0	0	0
CCOC(=O)c1ccc(Nc2cc(OC)c([N+](=O)[O-])nc2[N+](=O)[O-])cc1	0	67	0	0
CN(Cc1ccccc1)C(=O)CCC1CCN(C(=O)Cc2cccnc2)CC1	0	0	0	0
CCC(C)C1N=C2c3ccccc3N=C(SCc3ccc(Cl)cc3)N2C1=O (stereo unspecified)	0	0	0	0
CC(C)n1c(NCc2cccnc2)nc2c(Nc3ccccc3)ncnc21	0	53	0	0
N#C/C(=C\c1ccco1)C(=O)Nc1ccccc1F	0	0	2.1	0
CN1C(=O)/C(=C2\SC(N3CCOCC3)=NC2=O)c2ccccc21	0	0	0	0
O=C(NCC(c1ccsc1)N1CCc2ccccc2C1)Nc1cccs1 (stereo unspecified)	0	0	0	0
CC(=O)Nc1ccc(-c2cnc3cccc(-c4cccnc4)c3c2)cc1	0	0	0	0
Cc1ccc(/C=C(\NC(=O)c2cncc(Br)c2)C(=O)N2CC3CC(C2)c2cccc(=O)n2C3)cc1 (stereo unspecified)	0	0	0	0
COc1cc(/C=C(/C#N)C(=O)Nc2ccc(O)cc2)ccc1O	0	47.2	0	0
O=C1CCCN1CCCNc1nc(NC2CCN(Cc3ccccc3)CC2)nc2c1ncn2-c1ccsc1	0	36	0	0
SMILES	MITF inh	TEAD-YAP block	FBW7 act	GPR151 ag
CCOC(=O)N1CCc2c(sc(NC(=O)c3cc(Cl)sc3Cl)c2C#N)C1	0	32	0	0
CN(Cc1ccccc1)c1ccnc2c(-c3cccc(O)c3)cnn12	0	90	0	0
COc1ccc(Br)cc1/C=C1\N=C(c2cc(Br)ccc2OC)OC1=O	0	0	0	0
COC(=O)c1sccc1NC(=O)c1csc(C)c1-c1ccccc1	0	33	0	0
CNC(=O)CN(c1cccc(Cl)c1)S(=O)(=O)c1ccc(OC)cc1	0	45	0	0
O=C(O)c1cccc(OCc2ccccc2)c1	0	0	0	0
COC(=O)C(CC1=CCC2CC1C2(C)C)(NS(C)(=O)=O)C(F)(F)F (stereo unspecified)	0	0	0	0
COc1ccc(-c2ccc(C(C)=O)cc2)cc1	0	0	0	0
COc1cccc(CC2(CO)CCCN(Cc3c(C)nc4sccn34)C2)c1 (stereo unspecified)	0	41	0	0
O=c1c2cc(N3CCOCC3)ccc2[nH]c(=S)n1Cc1ccc2c(c1)OCO2	0	0	0	0
CCC1(O)CC2CN(CCc3c([nH]c4ccccc34)[C@@](C(=O)OC)(c3cc4c(cc3OC)N(C=O)C3[C@]45CCN4CC=C[C@@](CC)([C@@H](OC(C)=O)[C@]3(O)C(=O)OC)[C@H]45)C2)C1 (stereo partly specified)	0	69	0	0
CN(Cc1cscn1)Cc1ccc(C(=O)NCc2cccs2)c(=O)[nH]1	0	0	0	0
c1cncc(CNc2nc(Nc3ccc(N4CCOCC4)cc3)nc3c2ncn3-c2ccsc2)c1	0	57	0	0
Cc1nc(NC(=O)c2sc3ccccc3c2Cl)sc1C	0	87	0	0
COc1ccc(Br)cc1C(=O)N/C(=C\c1cccc([N+](=O)[O-])c1)C(=O)Nc1ccccc1Cl	0	0	0	0
Cc1ccc(/C(O)=C2\C(=O)C(=O)N(c3ccccn3)C2c2ccc(C(C)(C)C)cc2)cc1 (stereo unspecified)	0	44.2	0	0
O=C(/C=C/Nc1ccccc1Br)c1ccccn1	0	91.6	0	0
CN1C(=S)SC(C)(C)C1/[N+]([O-])=C/c1cccc([N+](=O)[O-])c1 (stereo unspecified)	0	0	0	0
O=C(O)C1C2CC=CC2c2cc(Cl)cc3c2N1CC1CC=CC31 (stereo unspecified)	0	0	2.7	0
O=c1c(-c2cc3ccccc3o2)coc2cc(O)ccc12	0	36	0	0
CN(C)c1ccc(-c2nc3ccccc3n2C)cc1	0	93	0	0
COc1ccc(-c2nnc3n2N=C(c2ccc4c(c2)OCCO4)CS3)cc1	0	45.6	0	0
COc1cc(-c2c3cc(O)c(=O)cc-3oc3cc(O)c(O)cc23)cc(Cl)c1OC	98	0	0	0
CCC1=NN2C(=N)/C(=C/c3cc(I)c(OCCOc4cc(C)cc(CC)c4)c(OC)c3)C(=O)N=C2S1	0	0	0	0
COc1ccc(NC(=O)c2ccc3c(c2)C(=O)N(c2ccc(OC)cc2)C3=O)cc1	0	0	0	0
SMILES	MITF inh	TEAD-YAP block	FBW7 act	GPR151 ag
COC1(OC)N=C(N)C2(C#N)C(c3cccc(OCc4ccccc4)c3)C12C#N (stereo unspecified)	0	0	0	0
Cc1cccc(Oc2nc3ccccn3c(=O)c2/C=C(\C#N)C(=O)N2CCOCC2)c1C	0	42	0	0
O=C(N/N=C/c1ccc(O)cc1O)c1ccc(O)cc1	0	0	0	0
CN(C)c1ccnc2sc(C(N)=O)c(N)c12	0	52.8	0	0
O=C1Nc2cc(C(=O)N3CCN(c4cccc(Cl)c4)CC3)ccc2Sc2ccccc21	0	0	0	0
Cc1ccccc1C(=O)N/N=C/c1ccc(O)c(Br)c1	0	71	0	0
COc1cc(C2c3cccn3CCN2C(=O)Nc2ccc3c(c2)OCO3)cc(OC)c1OC (stereo unspecified)	0	0	0	0
Cc1nc2ccccc2n1CC(O)COc1ccc(C(C)C)cc1 (stereo unspecified)	0	48	0	0
Cc1cccc(NC(=O)c2sc3nc(C)cc(C(F)(F)F)c3c2N)n1	0	48	0	0
N#CC1=C2SCC(O)(c3ccco3)N2C(=O)CC1c1ccc(F)cc1 (stereo unspecified)	0	43	0	0
Cc1ccc(NC(=O)/C=C/c2ccco2)nc1	0	0	0	0
COc1ccc(CCNc2ncnc3sccc23)cc1	0	49	0	0
CC(=O)Nc1ccc(NC(=O)c2cnc(N3CCN(Cc4ccc5c(c4)OCO5)CC3)s2)cc1	0	42	0	0
O=C(Cn1cc(C(=O)c2ccc(F)cc2)c(=O)c2ccccc21)Nc1ccc2c(c1)OCO2	0	0	0	0
COc1cc(/C=C(\NC(=O)c2ccccc2)C(=O)Nc2ccc(O)cc2)ccc1OC(C)=O	0	0	0	0
